Results published in the supplement of paper PMC10646978.
± gives the standard deviation.

Assays:
Conditions in all cases: modulator concentration 10 µM
[1] = test system: RAW-Dual (murine macrophage reporter line); experiment: NF-kB reporter (SEAP) activity fold change vs agonist alone; higher = enhanced NF-kB activity
Outline: (§1)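 In 384-well plates holding 50 000 RAW-Dual murine macrophage reporter cells per well, compound at 10 μM final was pre-incubated for 1 hour at 37 °C, after which a PRR agonist was added overnight. Supernatant SEAP read with QUANTI-Blue at 620 nm absorbance reported NF-κB, and Lucia luciferase read with QUANTI-Luc luminescence reported IRF. Fold change values come from dividing each reporter signal by the mean of agonist-only control wells on the same plate, averaged over replicate plates with propagated errors.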

[2] = test system: RAW-Dual (murine macrophage reporter line); experiment: IRF reporter (Lucia luciferase) activity fold change vs agonist alone; higher = enhanced IRF activity
Outline: as §1

[3] = test system: RAW-Dual (murine macrophage reporter line); experiment: viability score (confluency relative to resting cells, overnight) (fraction); higher = more viable, active = viable (0.7 or more)
Outline: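 A compound met the cutoff when both of two confluency masks exceeded 70% of resting cells. Those masks were made with IncuCyte software from IncuCyte images of RAW-Dual macrophages treated overnight at 10 μM final. This is the basis of the viability score, which is confluency relative to resting cells.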

[4] = agonist: CpG ODN 1826 0.5 ug/mL

| SMILES | NF-kB reporter [1, 4] | NF-kB reporter ([1]; agonist: LPS 0.1 ug/mL) | NF-kB reporter ([1]; agonist: MPLA […]) | IRF reporter ([2]; agonist: 3'3'-cGAMP 10 ug/mL) | IRF reporter ([2]; agonist: LPS 0.1 ug/mL) | IRF reporter ([2]; agonist: MPLA […]) | viability score [3] |
| --- | --- | --- | --- | --- | --- | --- | --- |
| CCCCc1oc2ccccc2c1C(=O)c1cc(I)c(OCCN(CC)CC)c(I)c1 [Prestw-409] | 0.41 ± 0.08 | 0.977 ± 0.075 | 1.15 ± 0.11 | 0.574 ± 0.025 | 1.32 ± 0.2 | 1.51 ± 0.29 | 1.04 (active) |
| Nc1nc(=O)[nH]cc1F | 0.84 ± 0.12 | 1.07 ± 0.085 | 1.08 ± 0.11 | 1.02 ± 0.049 | 1.23 ± 0.071 | 1.33 ± 0.11 | 1.01 (active) |
| O=C1C(=Cc2ccncc2)CCC1=Cc1ccncc1 | 1.03 ± 0.082 | 0.928 ± 0.08 | 0.971 ± 0.12 | 0.993 ± 0.045 | 1.21 ± 0.17 | 1.28 ± 0.27 | 1.01 (active) |
| O=C(C=Cc1ccccc1)NC(NC(=S)Nc1ccc(Cl)cc1)C(Cl)(Cl)Cl (centres undefined) | 1.16 ± 0.11 | 0.783 ± 0.11 | 5.38 ± 0.2 | 0.404 ± 0.07 | 0.804 ± 0.036 | 1.74 ± 0.19 | 0.166 (inactive) |
| C(=C\c1ccccc1)/CN1CCN(C(c2ccccc2)c2ccccc2)CC1 | 1.14 ± 0.16 | 0.957 ± 0.37 | 0.989 ± 0.065 | 0.828 ± 0.028 | 1.23 ± 0.44 | 1.33 ± 0.1 | 0.979 (active) |
| O=C(NCC1CCCO1)c1[nH]nnc1-c1ccc(F)cc1 (centres undefined) | 1.15 ± 0.16 | 0.996 ± 0.075 | 1.01 ± 0.05 | 0.999 ± 0.038 | 1.03 ± 0.048 | 1.1 ± 0.12 | 1 (active) |
| CS(=O)(=O)N1CC(C(=O)N2CCN(c3cccc(Cl)c3Cl)CC2)C1 | 1.16 ± 0.065 | 1.08 ± 0.12 | 0.985 ± 0.027 | 0.906 ± 0.035 | 0.935 ± 0.082 | 0.958 ± 0.13 | 0.999 (active) |
| CCCCN(CCCC)CC(=O)Nc1c2c(nc3ccccc13)CCC2.O=C(O)C(=O)O | 0.63 ± 0.035 | 1.1 ± 0.067 | 1.15 ± 0.068 | 1.38 ± 0.053 | 1.98 ± 0.13 | 0.98 ± 0.15 | 0.308 (inactive) |
| CCN(CC)CC(=O)Nc1c(C)cccc1C.Cl | 1.03 ± 0.079 | 0.968 ± 0.063 | 1.03 ± 0.051 | 0.89 ± 0.075 | 0.927 ± 0.039 | 0.865 ± 0.11 | 0.997 (active) |
| CCCCCOC(=O)CSc1nnc(-c2ccc(Cl)cc2Cl)o1 | 0.957 ± 0.076 | 0.981 ± 0.083 | 0.99 ± 0.048 | 1.07 ± 0.23 | 1.04 ± 0.051 | 1.02 ± 0.14 | 1 (active) |
| Cc1ccc(C(=O)N(CCCN)[C@@H](c2nc3cc(Cl)ccc3c(=O)n2Cc2ccccc2)C(C)C)cc1 | 0.186 ± 0.034 | 0.318 ± 0.13 | 0.59 ± 0.089 | 0.209 ± 0.057 | 0.52 ± 0.23 | 0.241 ± 0.09 | 0.0279 (inactive) |
| COc1ccc(CNCc2cccc3ccccc23)cc1OC | 0.482 ± 0.04 | 0.912 ± 0.094 | 0.966 ± 0.042 | 0.832 ± 0.15 | 1.06 ± 0.086 | 1.16 ± 0.21 | 0.997 (active) |
